PubChem BioAssay (NCATS)
Values joined by “and” are separate entries in the source; they are usually repeats but may differ in a detail not shown here. Equal entries are not always repeated. Active and inactive are the calls of the source. Unless noted, calls follow the shape of the full dose curve.

How the values were obtained:
[1] = Cell Viability - BJ (AID 421); details: BJ fibroblast viability, qHTS;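 also: potency is read from the fitted curve at half-maximal effect; cells exposed to compound for 40 hours at 37 °C before readout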
Summary of the method: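 Luminescent ATP signal (CellTiter-Glo, 20 min at room temperature) served as the read-out of viable BJ cells after 40 hours of compound treatment. Responses were scaled between DMSO and 100 uM tamoxifen, and AC50 values were obtained by Hill modeling.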

[2] = Cell Viability - MRC5 (AID 434); details: MRC5 lung fibroblast viability, qHTS;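 also: potency is read from the fitted curve at half-maximal effect; potency reflects cytotoxicity seen as loss of intracellular ATP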
Summary of the method: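 MRC5 normal human lung fibroblasts, 1500 cells/well, exposed to compound for 40 hr at 37 C. Cellular ATP was read by CellTiter-Glo luminescence; data normalized to DMSO and 100 uM tamoxifen, with AC50 from Hill fits.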

[3] = Cell Viability - N2a (AID 540; active = well fitted cell-killing curve with a large enough effect; inconclusive = small, poorly fitted or top-dose-only effect;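 also: plate controls were DMSO alone for no effect and tamoxifen control for full effect; nearly all actives have a fitted effect of over 45% in size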); details: N2a mouse neuroblastoma cell viability; activity change, negative = cytotoxicity: at 92.2 µM (top of the series)
Summary of the method: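 Mouse neuroblastoma N2a cells, 1500/well, exposed to compounds 40 h at 37 °C in complete medium. Viability measured as cellular ATP by CellTiter-Glo luminescence; AC50 from Hill fits of concentration-response.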

[4] = MultiTox-Fluor Cytotoxicity Assay - LYMP1-001 - Live Cells (AID 947; active = well fitted cell-killing curve with a large enough effect; inconclusive = small, poorly fitted or top-dose-only effect;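 also: 0% = DMSO only and full inhibition = tetraoctylammonium bromide control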); details: LYMP1-001 lymphoblastoid cells, live-cell protease fluorescence viability; series mostly up to 92.2 µM
[5] = target: Estrogen receptor (Homo sapiens) (UniProt P03372); assay: qHTS assay for small molecule antagonists of estrogen receptor alpha signaling (AID 588513; active = well fitted curve in the direction sought with a large enough effect in the signal ratio, with a control signal flat, not every such curve was filed as active; inconclusive = small, poorly fitted or top-dose-only effect, or effect the other way, or a change in a side signal; inactive = no such curve, though single readings can be large or run the other way; the % refers to the signal ratio; also: potency is read from the fitted curve at half-maximal effect); details: ER-alpha-UAS-bla HEK293, beta-lactamase ratio, antagonist mode; series mostly up to 76.9 µM
Sequence of Estrogen receptor (Homo sapiens) (P03372 whole entry, looked up): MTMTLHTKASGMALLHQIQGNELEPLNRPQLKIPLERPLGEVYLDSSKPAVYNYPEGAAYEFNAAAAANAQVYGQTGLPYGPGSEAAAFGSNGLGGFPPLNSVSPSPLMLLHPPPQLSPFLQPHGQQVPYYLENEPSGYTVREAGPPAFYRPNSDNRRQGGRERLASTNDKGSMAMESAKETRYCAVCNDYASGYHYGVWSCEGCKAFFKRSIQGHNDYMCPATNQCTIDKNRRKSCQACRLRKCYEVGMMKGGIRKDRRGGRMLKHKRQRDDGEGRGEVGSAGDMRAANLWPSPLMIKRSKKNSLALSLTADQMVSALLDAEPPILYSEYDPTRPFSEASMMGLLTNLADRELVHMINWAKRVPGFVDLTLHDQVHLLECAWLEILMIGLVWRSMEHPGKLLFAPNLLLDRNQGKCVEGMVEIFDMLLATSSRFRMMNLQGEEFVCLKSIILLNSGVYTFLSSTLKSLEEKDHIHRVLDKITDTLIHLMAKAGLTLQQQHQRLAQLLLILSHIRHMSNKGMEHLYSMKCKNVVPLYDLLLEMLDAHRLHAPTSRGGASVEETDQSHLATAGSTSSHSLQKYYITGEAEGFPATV
Summary of the method: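 ER-alpha-UAS-bla GripTite HEK 293 cells in 2% charcoal/dextran-treated FBS medium; compounds titrated (1:2, duplicate), then stimulated with 0.5 nM 17-beta-estradiol for 18 h at 37C. CCF4 beta-lactamase fluorescence; Hill-fit IC50 and efficacy.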

[6] = target: Glucocorticoid receptor (Homo sapiens) (UniProt P04150); assay: qHTS assay for small molecule agonists of glucocorticoid receptor signaling (AID 588532; active = well fitted curve in the direction sought with a large enough effect in the signal ratio, with a control signal flat; inconclusive = small, poorly fitted or top-dose-only effect, or a change in a side signal; inactive = no such curve, though single readings can be large or run the other way; the % refers to the signal ratio;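 also: 100% = dexamethasone at 0.1 µM and 0% = DMSO only wells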); details: HeLa MMTV-bla, beta-lactamase ratio, agonist, 18 h; stronger effect = higher value; percent of dexamethasone control, DMSO zero
Sequence of Glucocorticoid receptor (Homo sapiens) (P04150 whole entry, looked up): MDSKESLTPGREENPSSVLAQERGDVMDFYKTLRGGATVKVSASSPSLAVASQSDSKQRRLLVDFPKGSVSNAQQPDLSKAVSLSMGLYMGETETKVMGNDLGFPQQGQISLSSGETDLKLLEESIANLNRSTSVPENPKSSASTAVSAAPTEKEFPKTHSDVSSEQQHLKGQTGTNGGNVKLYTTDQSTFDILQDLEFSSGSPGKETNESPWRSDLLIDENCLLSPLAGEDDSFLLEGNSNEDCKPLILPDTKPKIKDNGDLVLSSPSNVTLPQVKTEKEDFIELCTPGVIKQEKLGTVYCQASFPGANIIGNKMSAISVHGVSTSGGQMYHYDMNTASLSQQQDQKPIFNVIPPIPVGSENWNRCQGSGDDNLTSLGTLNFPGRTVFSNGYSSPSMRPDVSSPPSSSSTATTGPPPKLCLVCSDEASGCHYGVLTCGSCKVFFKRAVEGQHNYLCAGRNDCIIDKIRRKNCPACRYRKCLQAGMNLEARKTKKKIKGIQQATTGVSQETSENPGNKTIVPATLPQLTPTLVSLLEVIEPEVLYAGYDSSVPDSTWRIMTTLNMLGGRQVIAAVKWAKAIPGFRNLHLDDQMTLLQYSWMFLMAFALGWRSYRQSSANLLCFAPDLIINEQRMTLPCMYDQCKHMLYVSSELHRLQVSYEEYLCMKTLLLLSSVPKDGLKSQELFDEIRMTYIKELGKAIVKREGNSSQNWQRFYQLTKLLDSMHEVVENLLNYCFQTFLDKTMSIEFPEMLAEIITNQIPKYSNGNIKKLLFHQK
Summary of the method: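 MMTV-bla HeLa beta-lactamase reporter cells in 1% charcoal/dextran FBS medium, compounds up to 92 uM for 18 h at 37 C, CCF4 readout; normalized to 0.1 uM dexamethasone (100%), EC50 and efficacy from Hill fits.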

[7] = qHTS assay for small molecule antagonists of peroxisome proliferator-activated receptor delta signaling (AID 588535; active = well fitted inhibition curve with a large enough effect in the signal ratio, with a control signal flat, not every such curve was filed as active; inconclusive = small, poorly fitted or top-dose-only effect, or effect the other way, or a change in a side signal; inactive = no such curve, though single readings can be large or run the other way; the % refers to the signal ratio;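 as to max response: cells co-treated with a PPAR-delta agonist as stimulator during compound exposure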); details: HEK293T PPARd-UAS-bla, beta-lactamase FRET ratio, 18 h; 460 nm channel
Summary of the method: (§1)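 Antagonist-mode beta-lactamase reporter (GeneBLAzer PPAR-delta-UAS-bla) in HEK293T cells, 2% charcoal/dextran FBS, 4000 cells/well. Compound titrations, 18 h at 37 C; CCF4 ratio read, IC50 and efficacy from Hill fits.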

[8] = target: Peroxisome proliferator-activated receptor delta (Homo sapiens) (UniProt Q03181); assay: as above; details: HEK293T PPARd-UAS-bla, beta-lactamase FRET ratio, 18 h; series mostly up to 76.7 µM
Sequence of Peroxisome proliferator-activated receptor delta (Homo sapiens) (Q03181 whole entry, looked up): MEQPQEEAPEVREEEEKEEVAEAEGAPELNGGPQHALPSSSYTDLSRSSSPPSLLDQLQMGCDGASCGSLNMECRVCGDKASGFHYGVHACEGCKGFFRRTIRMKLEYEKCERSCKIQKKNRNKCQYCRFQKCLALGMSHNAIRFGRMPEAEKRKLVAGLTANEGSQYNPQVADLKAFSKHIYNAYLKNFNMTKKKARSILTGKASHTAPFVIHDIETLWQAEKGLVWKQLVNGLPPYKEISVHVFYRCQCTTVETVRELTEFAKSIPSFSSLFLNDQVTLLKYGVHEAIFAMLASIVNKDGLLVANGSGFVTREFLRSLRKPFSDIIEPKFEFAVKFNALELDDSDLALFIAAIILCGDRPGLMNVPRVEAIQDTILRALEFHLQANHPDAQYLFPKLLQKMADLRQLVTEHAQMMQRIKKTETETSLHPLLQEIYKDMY
Summary of the method: as §1

[9] = target: Peroxisome proliferator-activated receptor gamma (Homo sapiens) (UniProt P37231); assay: qHTS assay for small molecule agonists of peroxisome proliferator-activated receptor gamma signaling (AID 588536; active = well fitted curve in the direction sought with a large enough effect in the signal ratio, with a control signal flat, not every such curve was filed as active; inconclusive = small, poorly fitted or top-dose-only effect, or effect the other way, or a change in a side signal; inactive = no such curve, though single readings can be large or run the other way; the % refers to the signal ratio;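 also: 0% = DMSO basal wells and 100% = rosiglitazone at 2 µM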); details: HEK293 PPARg-UAS-bla, beta-lactamase ratio, 16 h, percent of rosiglitazone response, DMSO as zero; series mostly up to 76.7 µM
Sequence of Peroxisome proliferator-activated receptor gamma (Homo sapiens) (P37231 whole entry, looked up): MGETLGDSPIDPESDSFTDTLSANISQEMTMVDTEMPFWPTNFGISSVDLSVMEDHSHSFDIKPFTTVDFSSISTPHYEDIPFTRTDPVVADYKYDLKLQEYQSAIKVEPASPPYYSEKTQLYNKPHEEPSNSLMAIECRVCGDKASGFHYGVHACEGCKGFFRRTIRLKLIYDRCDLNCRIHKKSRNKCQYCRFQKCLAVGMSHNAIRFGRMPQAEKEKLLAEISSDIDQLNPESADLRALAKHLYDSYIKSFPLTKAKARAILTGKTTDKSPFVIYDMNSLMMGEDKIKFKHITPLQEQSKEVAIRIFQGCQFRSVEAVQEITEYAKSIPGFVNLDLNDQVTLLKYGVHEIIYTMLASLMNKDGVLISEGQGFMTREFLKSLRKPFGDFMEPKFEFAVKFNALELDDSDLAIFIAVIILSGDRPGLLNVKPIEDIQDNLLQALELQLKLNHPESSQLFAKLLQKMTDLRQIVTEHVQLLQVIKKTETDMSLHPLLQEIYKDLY
Summary of the method: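 PPAR-gamma-UAS-bla HEK293 cells in medium with 1% charcoal/dextran-treated FBS were exposed to compounds for 16 h at 37 C. Beta-lactamase activity was read with CCF4 substrate (405 nm excitation, 460/530 nm emission).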

[10] = target: Peroxisome proliferator-activated receptor gamma (Homo sapiens) (UniProt P37231); assay: qHTS assay for small molecule antagonists of peroxisome proliferator-activated receptor gamma signaling (AID 588537; active = well fitted inhibition curve with a large enough effect in the signal ratio, with a control signal flat, not every such curve was filed as active; inconclusive = small, poorly fitted or top-dose-only effect, or effect the other way, or a change in a side signal; the % refers to the signal ratio; also: potency is read from the fitted curve at half-maximal effect); details: HEK293 PPARg-UAS-bla, beta-lactamase ratio, antagonist mode; series mostly up to 76.8 µM
Summary of the method: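 PPARγ-UAS-bla HEK293 cells (3000/well) in 1% charcoal/dextran-stripped FBS are treated with compound, then stimulated with 50 nM rosiglitazone for 16 h at 37 °C. Read-out is CCF4 β-lactamase fluorescence after 2 h at RT. IC50 comes from Hill fits normalised to rosiglitazone and DMSO.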

[11] = target: Vitamin D3 receptor (Homo sapiens) (UniProt P11473); assay: qHTS assay for small molecule antagonists of vitamin D receptor signaling (AID 588541); details: HEK293T VDR-UAS-bla, beta-lactamase ratio, antagonist mode; series mostly up to 76.7 µM;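 also: receptor activated by calcitriol during compound treatment; % is scaled to controls: 0 for no effect and ±100 for the full control effect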
Sequence of Vitamin D3 receptor (Homo sapiens) (P11473 whole entry, looked up): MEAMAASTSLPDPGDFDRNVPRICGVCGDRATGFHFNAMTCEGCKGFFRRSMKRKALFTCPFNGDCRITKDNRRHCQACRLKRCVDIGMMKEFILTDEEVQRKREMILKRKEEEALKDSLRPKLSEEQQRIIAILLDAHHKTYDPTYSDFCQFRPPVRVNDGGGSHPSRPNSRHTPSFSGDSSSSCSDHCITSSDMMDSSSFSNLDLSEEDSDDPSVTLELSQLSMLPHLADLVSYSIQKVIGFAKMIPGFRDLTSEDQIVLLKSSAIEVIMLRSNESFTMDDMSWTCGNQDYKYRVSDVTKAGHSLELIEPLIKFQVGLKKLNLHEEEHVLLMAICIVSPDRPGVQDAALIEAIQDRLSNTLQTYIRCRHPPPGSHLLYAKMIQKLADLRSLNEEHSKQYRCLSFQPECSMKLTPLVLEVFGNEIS
Summary of the method: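 VDR-UAS-bla HEK293T cells in 2% charcoal-stripped FBS were stimulated with 1-alpha,25-dihydroxyvitamin D3 (3 nM final) plus compound for 16 h at 37 C. The beta-lactamase CCF4 readout was normalized to 50 nM agonist and DMSO, and Hill fits gave IC50.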

[12] = target: Thyroid hormone receptor beta (Homo sapiens) (UniProt P10828); assay: qHTS assay for small molecule agonists of thyroid hormone receptor beta signaling (AID 588545); details: TR-UAS-bla GripTite HEK 293, beta-lactamase ratio, agonist mode, 18 h; series mostly up to 76.7 µM;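 also: 0% = DMSO only and 100% = 10 nM T3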
Sequence of Thyroid hormone receptor beta (Homo sapiens) (P10828 whole entry, looked up): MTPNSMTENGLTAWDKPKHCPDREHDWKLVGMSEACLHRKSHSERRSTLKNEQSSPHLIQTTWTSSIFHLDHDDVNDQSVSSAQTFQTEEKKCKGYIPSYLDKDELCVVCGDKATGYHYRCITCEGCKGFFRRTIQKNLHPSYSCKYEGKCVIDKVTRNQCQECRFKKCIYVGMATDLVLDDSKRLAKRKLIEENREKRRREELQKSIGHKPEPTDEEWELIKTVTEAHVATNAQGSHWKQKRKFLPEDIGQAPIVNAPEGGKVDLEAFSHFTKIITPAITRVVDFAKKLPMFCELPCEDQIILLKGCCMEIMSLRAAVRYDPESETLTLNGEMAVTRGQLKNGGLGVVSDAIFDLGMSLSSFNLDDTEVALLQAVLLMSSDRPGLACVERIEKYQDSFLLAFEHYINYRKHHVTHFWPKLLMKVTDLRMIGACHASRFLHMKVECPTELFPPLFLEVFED
Summary of the method: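 TR-UAS-bla-GripTite HEK 293 cells in medium with 2% charcoal/dextran FBS, 0.1 mM NEAA and 1 mM sodium pyruvate were treated with titrated compounds for 18 hrs at 37 C. Beta-lactamase reporter was read with CCF4 dye (ex 405, em 460/530 nm); EC50 from Hill fits.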

[13] = target: Thyroid hormone receptor beta (Homo sapiens) (UniProt P10828); assay: qHTS assay for small molecule antagonists of thyroid hormone receptor beta signaling (AID 588547; active = well fitted inhibition curve with a large enough effect in the signal ratio, with a control signal flat, not every such curve was filed as active; inconclusive = small, poorly fitted or top-dose-only effect, or effect the other way, or a change in a side signal; the % refers to the signal ratio;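 also: cells stimulated with 0.4 nM T3 agonist during compound exposure; % is scaled to controls: 0 for no effect and ±100 for the full control effect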); details: TR-UAS-bla HEK293, beta-lactamase ratio, antagonist mode, 18 h
Summary of the method: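 TR-UAS-bla GripTite HEK293 cells in 2% charcoal/dextran FBS medium; compounds 0.59 nM to 92 uM with T3 at 0.4nM final, 18 h at 37 C. Beta-lactamase read by CCF4 fluorescence (460/530 nm); Hill fits gave IC50 and efficacy.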

[14] = qHTS assay for small molecule agonists of the antioxidant response element (ARE) signaling pathway (AID 651741; active = well fitted activation curve with a large enough effect in the signal ratio; inconclusive = small, poorly fitted or top-dose-only effect, or effect the other way, or a change in a side signal; the % refers to the signal ratio; also: potency is read from the fitted curve at half-maximal effect; as to activation: % of control where 0% means no effect); details: HepG2 ARE-bla reporter, beta-lactamase FRET ratio, 16 h; series mostly up to 96 µM
Summary of the method: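 CellSensor ARE-bla HepG2 cells (2,000/well) carrying ARE-driven beta-lactamase, exposed 16 h at 37 C. LiveBLAzer B/G FRET substrate added for 2 h at room temperature; fluorescence intensity read.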

[15] = qHTS assay for small molecule activators of the p53 signaling pathway (AID 651743; active = well fitted activation curve with a large enough effect in the signal ratio, not every such curve was filed as active; inconclusive = small, poorly fitted or top-dose-only effect, or a change in a side signal; the % refers to the signal ratio; also: % of control where 0% means no effect); details: HCT-116 p53RE-bla, beta-lactamase FRET ratio, 16 h; activation: stronger effect = higher value
Summary of the method: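 p53RE-bla HCT-116 cells carrying a beta-lactamase reporter under p53 response elements were exposed to compounds for 16 hours at 37 C. Reporter activity read as fluorescence after 2 hours at room temperature with LiveBLAzer B/G FRET substrate.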

[16] = target: Glucocorticoid receptor (Homo sapiens) (UniProt P04150); assay: qHTS assay for small molecule antagonists of glucocorticoid receptor signaling (AID 588533; active = well fitted inhibition curve with a large enough effect in the signal ratio, with a control signal flat, not every such curve was filed as active; inconclusive = small, poorly fitted or top-dose-only effect, or effect the other way, or a change in a side signal; the % refers to the signal ratio; also: % is scaled to controls: 0 for no effect and ±100 for the full control effect); details: HeLa MMTV-bla, GRE beta-lactamase ratio, antagonist mode, 18 h; series mostly up to 76.8 µM
Summary of the method: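 Antagonist-mode qHTS: compound titrations added to GRE-bla HeLa cells, then dexamethasone 2 nM final; 18 h, 37 C. CCF4 FRET fluorescence normalized to dexamethasone and DMSO; IC50 from Hill fit.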

[17] = qHTS assay for small molecule disruptors of the mitochondrial membrane potential - 1 hr assay (AID 651754); details: series mostly up to 92.2 µM; also: nearly all actives have a fitted effect of over 35% in size; also: potency is read from the fitted curve at half-maximal effect
Summary of the method: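 HepG2 cells, attached overnight, were exposed to compound for 1 hr at 37C, then stained 30 min with a potentiometric dye. Ratio of red aggregate (590nm) to green monomer (535nm) fluorescence reports membrane potential; collapse shifts signal toward green.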

[18] = target: Bile acid receptor (Homo sapiens) (UniProt Q96RI1); assay: qHTS assay for small molecule agonists of farnesoid X receptor signaling (AID 588527); details: HEK293T FXR-UAS-bla, beta-lactamase ratio, 16 h; stronger effect = higher value;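 also: 0% = vehicle basal and 100% = reference agonist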
Sequence of Bile acid receptor (Homo sapiens) (Q96RI1 whole entry, looked up): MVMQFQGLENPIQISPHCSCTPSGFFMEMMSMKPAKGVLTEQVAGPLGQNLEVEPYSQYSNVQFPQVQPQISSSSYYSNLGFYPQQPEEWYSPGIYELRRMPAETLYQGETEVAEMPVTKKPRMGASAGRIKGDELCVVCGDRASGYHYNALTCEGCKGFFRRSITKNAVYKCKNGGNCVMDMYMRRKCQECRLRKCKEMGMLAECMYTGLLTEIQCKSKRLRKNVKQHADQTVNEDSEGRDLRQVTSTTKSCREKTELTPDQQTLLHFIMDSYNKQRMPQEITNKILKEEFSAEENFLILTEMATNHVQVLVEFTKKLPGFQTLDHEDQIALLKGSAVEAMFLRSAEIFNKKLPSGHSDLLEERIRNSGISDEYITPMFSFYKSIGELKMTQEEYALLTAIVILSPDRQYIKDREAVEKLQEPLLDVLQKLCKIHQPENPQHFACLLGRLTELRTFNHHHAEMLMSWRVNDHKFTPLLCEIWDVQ
Summary of the method: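 FXR-UAS-bla HEK293T, 10% dialyzed FBS; cpds up to 92 uM titration, 16 h 37 C; CCF4 dye 2 h RT; fluorescence. Normalized to chenodeoxycholic acid 100 uM (100%) and DMSO (0%); Hill fit gives EC50, efficacy.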

[19] = target: Peroxisome proliferator-activated receptor delta (Homo sapiens) (UniProt Q03181); assay: qHTS assay for small molecule agonists of peroxisome proliferator-activated receptor delta signaling (AID 588534); details: HEK293T PPARdelta-UAS-bla, beta-lactamase ratio, 18 h; series mostly up to 76.7 µM;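 also: 0% = DMSO basal wells and 100% = positive control agonist at 10 µM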
Summary of the method: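 Cells carrying a PPAR-delta beta-lactamase reporter were treated with compounds for 18 h at 37 °C in agonist mode. CCF4 fluorescence was read after 2 h; EC50 and efficacy from Hill fits.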

[20] = Cell Viability - HepG2 (AID 433); details: qHTS;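 also: potency is read from the fitted curve at half-maximal effect; potency for ATP loss meaning cytotoxicity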
Summary of the method: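 HepG2 cells, 1500 per well, treated 40 hr at 37 °C in complete medium; viability from intracellular ATP by CellTiter-Glo luminescence. Normalized to DMSO and 100 uM tamoxifen; AC50 from Hill fit of qHTS concentration-response.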

SMILES | Potency [1] | Potency [2] | Potency [3] | outcome [4] | Potency [5] | activation [6] | max response [7] | outcome [8] | outcome [9] | Potency [10] | outcome [11] | Potency [12] | activity change % (negative = inhibition) [13] | Potency [14] | activation [15] | outcome [16] | Potency [17] | activation [18] | outcome [19] | Potency [20]
c1ccc(P(c2ccccc2)c2ccccc2)cc1 | > 92 µM (inactive) | > 92 µM (inactive) | inactive | inactive | inactive | 1.22% (inactive) | 58.2% | inactive | inactive | inactive | inactive | inactive | 5.79% (inactive) | 37.6 µM (active) | -3.71% (inactive) | – | – | – | – | –
BrCCc1ccccc1 | > 92 µM (inactive) | – | inactive | – | – | – | -20.6% | inactive | – | – | – | – | -8.86% (inactive) | inactive | -5.87% (inactive) | inactive | inactive | – | – | –
Nc1c(Cl)cc([N+](=O)[O-])cc1Cl | > 92 µM (inactive) | > 92 µM (inactive) | – | inactive | inactive | -0.898% (inactive) | 8.87% and 11.4% | inactive | inactive | inactive | inactive | inactive | 16.2% (inactive) and 3.97% (inactive) | – | – | inactive | 29.8 µM (active) | -3.3% (inactive) and 0.0652% (inactive) | inactive | –
Oc1c(Cl)c(Cl)cc(Cl)c1Cl | > 92 µM (inactive) | > 92 µM (inactive) | – | inactive | – | – | -31% | – | – | – | – | – | 23.1% (inactive) | 66.8 µM (active) | – | – | 42.2 µM (active) | 3.3% (inactive) | inactive | –
Nc1ccc(Cc2ccc(N)c(Cl)c2)cc1Cl | > 92 µM (inactive) | – | – | inactive | – | -1.55% (inactive) | – | – | inactive | 39.8 µM (active) | inactive | – | – | – | -1.58% (inactive) | – | inactive | – | – | > 92 µM (inactive)
N#CC(Br)Br | > 92 µM (inactive) | > 92 µM (inactive) | inactive | – | inactive | -5.99% (inactive) | -6.9% | – | inactive | inactive | – | – | 17% (inactive) | 42.2 µM (active) | – | – | inactive | -0.424% (inactive) | inactive | > 92 µM (inactive)
c1ccc(N=NNc2ccccc2)cc1 | > 92 µM (inactive) | > 92 µM (inactive) | inactive | – | inactive | – | -9.27% and 22.4% | – | inactive | – | – | inactive | 0.0148% (inactive) | 26.6 µM (active) and 9.69 µM (active) | – | – | – | – | inactive | –
COP(=S)(OC)SCn1nnc2ccccc2c1=O | > 92 µM (inactive) | – | – | – | 31.6 µM [inconclusive] (active) | – | – | – | inactive | – | – | – | 7.85% (inactive) | – | 1.84% (inactive) and 3.37% (inactive) | – | – | – | – | > 92 µM (inactive)
O=C(O)c1cccc(Cl)c1 | > 92 µM (inactive) | – | inactive | inactive | inactive | – | 30.4% | inactive | – | – | – | inactive | – | inactive | – | – | inactive | 2.01% (inactive) | inactive | –
